Screening results as filed in PubChem.
In the library only some 2.9% were active in any assay of this set; here they are far more common.
EPAC2 ant val – Validation qHTS for antagonist of cAMP-regulated guanine nucleotide exchange factor 4 (EPAC2); Rap guanine nucleotide exchange factor 4 (Homo sapiens), Q8WZA2; EPAC2 Rap1B BODIPY-GDP exchange, fluorescence; Potency, µM (highest dose often 112 µM), most hits filed as inhibitors; 16,000 tested, 1.7% active; further: nearly all actives have a fitted effect of over 40% in size
Target sequence (Q8WZA2 whole entry, looked up): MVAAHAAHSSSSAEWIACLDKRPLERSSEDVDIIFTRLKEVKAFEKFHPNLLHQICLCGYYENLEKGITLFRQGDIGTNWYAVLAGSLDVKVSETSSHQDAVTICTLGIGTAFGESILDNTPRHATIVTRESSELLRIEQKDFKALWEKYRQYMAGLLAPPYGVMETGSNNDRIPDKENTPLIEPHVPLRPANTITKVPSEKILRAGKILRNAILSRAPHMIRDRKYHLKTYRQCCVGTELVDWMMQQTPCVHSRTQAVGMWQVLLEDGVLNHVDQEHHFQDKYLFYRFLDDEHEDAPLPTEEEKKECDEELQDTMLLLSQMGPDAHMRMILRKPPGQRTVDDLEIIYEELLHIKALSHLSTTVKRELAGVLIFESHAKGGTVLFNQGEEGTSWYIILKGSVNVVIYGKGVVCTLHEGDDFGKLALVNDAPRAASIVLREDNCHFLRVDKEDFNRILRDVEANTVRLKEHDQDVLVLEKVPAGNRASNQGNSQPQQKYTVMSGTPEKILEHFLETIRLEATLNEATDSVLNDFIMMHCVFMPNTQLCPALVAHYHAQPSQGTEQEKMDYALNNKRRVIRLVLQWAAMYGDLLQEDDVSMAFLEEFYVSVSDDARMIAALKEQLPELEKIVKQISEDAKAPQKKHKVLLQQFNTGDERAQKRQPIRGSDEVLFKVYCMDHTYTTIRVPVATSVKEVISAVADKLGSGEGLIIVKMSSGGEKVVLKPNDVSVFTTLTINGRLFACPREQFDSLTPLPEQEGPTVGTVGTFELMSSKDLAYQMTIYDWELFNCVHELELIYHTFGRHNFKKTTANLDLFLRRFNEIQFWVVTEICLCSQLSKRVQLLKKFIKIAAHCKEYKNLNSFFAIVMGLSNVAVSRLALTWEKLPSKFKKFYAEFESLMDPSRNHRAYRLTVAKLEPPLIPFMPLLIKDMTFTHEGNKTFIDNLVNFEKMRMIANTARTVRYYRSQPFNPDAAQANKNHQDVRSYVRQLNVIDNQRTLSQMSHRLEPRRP
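Fluorescent exchange read-out: 100 nM EPAC2 with 250 nM RAP1B–BODIPY-GDP and 50 uM GDP; BODIPY-GDP release lowers fluorescence. Read at 480/540 nm every 5 min for 30 min at room temperature; normalized to 6.5 mM cAMP.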
EPAC1 ag val – Validation qHTS for agonist of cAMP-regulated guanine nucleotide exchange factor 3 (EPAC1). Rap guanine nucleotide exchange factor 3 (Homo sapiens), O95398. 16,000 tested, 1% active. EPAC1 Rap1b BODIPY-GDP exchange, fluorescence. Potency, µM, usual class: activators; further: nearly all actives have a fitted effect of over 70% in size
A number is an active result; - = inactive; ? = inconclusive; ! = not active in a repeat. The call rests on the fitted dose curve; in most records, active means well fitted curve in the direction sought with a large enough effect; inconclusive means small, poorly fitted or top-dose-only effect, or another doubt; inactive means no such curve, though single readings can be large; an effect the other way counts as inactive or inconclusive.

SMILES	EPAC2 ant val	EPAC1 ag val
CCOC(=O)C[C@H]1c2ccccc2S(=O)(=O)N1Cc1cccc(C(F)(F)F)c1	56µM	-
COc1ccc(-c2oc3ccccc3c(=O)c2O)cc1	-	-
COc1cc2c(cc1OC)C(=O)N(C)CC2	-	-
COCC(=O)N1CCC2(CC1)CCN(C(=O)Nc1cccc(C#N)c1)CC2	-	126µM
Nc1ncnc2c1nc(Cl)n2C1OC(CO)C(O)C1O (centres undefined)	-	-
CO/N=C(\C(=O)N[C@@H]1C(=O)N2C(C(=O)O)=C(CSC(=O)c3ccco3)CS[C@H]12)c1csc(N)n1	-	-
Nc1nc(NC2CC2)c2ncn([C@@H]3C=C[C@@H](CO)C3)c2n1	-	-
O=c1c(-c2cc(F)cc(F)c2)nc2cncnc2n1Cc1ccccc1Cl	-	?
NC1[C@H]2CN(c3nc4c(cc3F)c(=O)c(C(=O)O)cn4-c3ccc(F)cc3F)C[C@@H]12 (some centres undefined)	-	-
Cc1cccc(C)c1N(CCCc1cccnc1)C(=O)C(C)N (centres undefined)	-	-
O=C[C@H](O)[C@@H](O)[C@H](O[C@H]1O[C@H](CO)[C@@H](O[C@H]2O[C@H](CO)[C@@H](O)[C@H](O)[C@H]2O)[C@H](O)[C@H]1O)[C@H](O)CO	-	-
Cc1ccccc1C1(CC(=O)N2CCCC2c2nccs2)CC(=O)N(C2CCCC2)C1=O (centres undefined)	-	-
C[S+](C)CCC(N)C(=O)O (centres undefined)	-	-
Cc1[nH]c2ccccc2c1/C=C/c1ccc2ccccc2n1	-	100µM
COc1ccc2[nH]cc(CCNc3ncnc4ccc(-c5ccccc5C#N)cc34)c2c1	-	112µM
CC(C)C[C@@H](COc1ccccc1)N1CCN(Cc2ccccc2)CCC1=O	18µM	-
CC(C)C[C@H](NC(=O)[C@@H](COC(C)(C)C)NC(=O)[C@H](Cc1ccc(O)cc1)NC(=O)[C@H](CO)NC(=O)[C@H](Cc1c[nH]c2ccccc12)NC(=O)[C@H](Cc1cnc[nH]1)NC(=O)[C@@H]1CCC(=O)N1)C(=O)N[C@@H](CCCN=C(N)N)C(=O)N1CCC[C@H]1C(=O)NNC(N)=O	-	-
CC1(C)C(OC(=O)CCC(=O)O)CC[C@]2(C)C1CC[C@@]1(C)C2C(=O)C=C2[C@@H]3C[C@@](C)(C(=O)O)CC[C@]3(C)CCC21C (some centres undefined)	4µM	?
Cc1c(N)nc(C(CC(N)=O)NCC(N)C(N)=O)nc1C(=O)NC(C(=O)NC(C)C(O)C(C)C(=O)NC(C(=O)NCCc1nc(-c2nc(C(=O)NCCCN[C@@H](C)c3ccccc3)cs2)cs1)C(C)O)C(O[C@@H]1O[C@@H](CO)[C@@H](O)[C@H](O)[C@@H]1O[C@H]1O[C@H](CO)[C@@H](O)[C@H](OC(N)=O)[C@@H]1O)c1cnc[nH]1 (some centres undefined)	-	-
CC(C)N1CCN(c2ccc(OC[C@H]3CO[C@](Cn4cncn4)(c4ccc(Cl)cc4Cl)O3)cc2)CC1	-	-
Cc1ccc(O)c(N=Nc2ccccc2)n1	56µM!	-
Cc1cccc(CNC(=O)c2cnn(-c3nccc(-c4cccs4)n3)c2C(C)C)n1	-	-
Cc1cc(C)n(-c2cccc(C(=O)NCC3Cc4cccc(-c5cccnc5)c4O3)c2)n1 (centres undefined)	-	-
COc1ccc(CN2CCOc3ccc(CN4CCC(Oc5cccnc5)CC4)cc3C2)c(F)c1	-	-
COc1ccc(C(=O)c2ccc(C)cc2)c(O)c1	?	-
SMILES	EPAC2 ant val	EPAC1 ag val
COc1ccc(SC[C@H](C)CN2CC[C@H](O)CCC2=O)cc1	-	-
CC(C)=CCC/C(C)=C/CC/C(C)=C/CC/C(C)=C/CC/C(C)=C/CC/C(C)=C/CC/C(C)=C/CC/C(C)=C/CC/C(C)=C/CO	-	-
CCCCC(=O)O[C@H]1CC[C@H]2[C@@H]3CCc4cc(O)ccc4[C@H]3CC[C@]12C	50µM	-
CN1CC(O)C2=CC(=O)C(=O)C=C21 (centres undefined)	79µM	-
O=c1c(O)c(-c2ccccc2)oc2cc(O)cc(O)c12	?	-
CCOC(=O)N1CCN(Cc2ccc3c(c2)CN(C(=O)c2sc(C)nc2C)CCO3)CC1	-	-
C=C1[C@@H]2CC[C@@H](C2)C1(C)C	-	-
CCC(=O)OC1CCC2C3CCc4cc(O)ccc4C3CC[C@]12C (some centres undefined)	40µM	-
Cc1ccc(C(=O)Nc2cccc(-c3nc(CNC(=O)c4cccc(N(C)C)c4)c(C)o3)c2)s1	-	-
Nc1ncnc2c1nc(Br)n2[C@H]1O[C@H]2COP(=O)(O)O[C@H]2[C@@H]1O	3.5µM	1.1µM
COc1ccc(-c2nc3cc(F)ccc3cc2CN(C(=O)c2cccs2)C2CC2)cc1	-	-
CC(=O)N[C@@H](Cc1c[nH]c2ccccc12)C(=O)OCc1cc(C(F)(F)F)cc(C(F)(F)F)c1	45µM!	-
COC(=O)C1CCCCN1Cc1nc(N2CCCN(C(C)=O)CC2)c2ccccc2n1 (centres undefined)	-	-
CC(=O)OC1CCC2(C)C(CCC3(C)C2C(=O)C=C2C4CC(C)(C(=O)OCCN5CCCCC5)CCC4(C)CCC23C)C1(C)C (centres undefined)	-	-
CCCN(CC)C(CC)C(=O)Nc1c(C)cccc1C (centres undefined)	?	-
C[C@@]12CCC3c4ccc(O)cc4CCC3C1CCC2O (some centres undefined)	-	-
O=c1c(-c2ccc(F)c(F)c2)nc2cncnc2n1Cc1ccccc1Cl	?	100µM
O=C(CN1Cc2ccccc2OC(c2ccsc2)C1)N1CCN(Cc2ccc3c(c2)OCO3)CC1 (centres undefined)	56µM	-
CC(C(=O)O)c1cccc(Oc2ccccc2)c1 (centres undefined)	-	-
CC(C)C[C@@H](CO)N1CCN(Cc2ccccc2)CCC1=O	?	-
O=C1C2CC3CC1CC(O)(C3)C2	-	-
C[C@@H](O)[C@H]1C(=O)N2C(C(=O)[O-])=C(SC3Cn4cnc[n+]4C3)[C@H](C)[C@H]12 (some centres undefined)	-	-
Cc1cn([C@H]2C[C@H](F)[C@@H](CO)O2)c(=O)[nH]c1=O	-	-
CC1(C)C(O)CC[C@]2(C)C1CC[C@@]1(C)C2C(=O)C=C2[C@@H]3C[C@@](C)(C(=O)O)CC[C@@]3(C)CCC21C (some centres undefined)	7.1µM	-
CC(=O)N[C@@H]([C@@H](O)[C@H](O)[C@H](O)CO)[C@@H](O)CC(=O)C(=O)O	-	-
Cc1ccc2nccc(/C=C/c3ccc(N(C)C)cc3)c2c1	-	112µM
